Structures are written as SMILES. Activity calls are given as the source filed them. The calls were made as follows: active = hit-call score of the fitted dose curve at least 0.9, where 1 is the maximum; inactive = score below 0.9.

Common to all, as to settings: mRNA level, 48 h; actives raise or lower the signal
Read-out in assay [1]: Pro-epidermal growth factor (Homo sapiens) (UniProt P01133)
Briefly: LTEA_HepaRG_EGF: Life Technologies and Expression Analysis (LTEA) Assay for Epidermal growth factor (EGF) using HepaRG (AID 2283489). The essentials:
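EGF expression changes in human HepaRG cells are scored by bidirectional fitting relative to 0.5% DMSO controls. Chemicals are tested at eight half-log concentrations up to 100 uM for 48 h in serum-free induction medium.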

Read-out in assay [2]: Early growth response protein 1 (EGR1) transcription factor, EGR1 (gene 1958)
Briefly: LTEA_HepaRG_EGR1: Life Technologies and Expression Analysis (LTEA) Assay for Early growth response protein 1 (EGR1) transcription factor using HepaRG (AID 2283490). The procedure, abridged: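 HepaRG, 48 h exposure, 8-pt half-log series from 100 uM, 0.5% DMSO vehicle; EGR1 transcript by TaqMan qRT-PCR (Fluidigm array), housekeeping-normalized; bidirectional fit relative to DMSO baseline.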

Read-out in assay [3]: Ezrin (EZR), EZR (gene 7430)
Put plainly: LTEA_HepaRG_EZR: Life Technologies and Expression Analysis (LTEA) Assay for Ezrin (EZR) using HepaRG (AID 2283491). The procedure, abridged:
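Differentiated human HepaRG cells, 48 h after plating, were exposed in serum-free induction medium for 48 hours to eight half-log concentrations up to 100 uM in 0.5% DMSO. EZR mRNA was measured by TaqMan qRT-PCR, normalized to ACTB, GAPDH and POLR2A, and fitted bidirectionally against DMSO.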

Read-out in assay [4]: Cytochrome P450 3A7 (Homo sapiens) (UniProt P24462)
Briefly: LTEA_HepaRG_CYP3A7: Life Technologies and Expression Analysis (LTEA) Assay for CYP3A7 using HepaRG (AID 2283492). The essentials: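 Cells were thawed, plated, cultured 48 h, then treated for a further 48 h with chemicals (eight-point half-log series from 100 uM, 0.5% DMSO). RNA was isolated and CYP3A7 expression quantified by qRT-PCR normalised to ACTB, GAPDH and POLR2A.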

Read-out in another assay: CYP3A5 (gene 1577)
Briefly: LTEA_HepaRG_CYP3A5: Life Technologies and Expression Analysis (LTEA) Assay for CYP3A5 using HepaRG (AID 2283493). The essentials: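 Readout was CYP3A5 mRNA by qRT-PCR. HepaRG cultures were exposed for 48 h in serum-free induction medium to chemicals at up to 100 uM, and responses were fitted in both directions relative to DMSO vehicle.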

Read-out in assay [5]: Fatty Acid-Binding Protein 1 (FABP1), FABP1 (gene 2168)
Put plainly: LTEA_HepaRG_FABP1: Life Technologies and Expression Analysis (LTEA) Assay for Fatty Acid-Binding Protein 1 (FABP1) using HepaRG (AID 2283494). The procedure, abridged:
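qRT-PCR readout of FABP1 transcript (normalized to three housekeeping genes) after 48 h chemical exposure of HepaRG cells; eight concentrations, half-log steps, max 100 uM, 0.5% DMSO vehicle; gain or loss fitted relative to DMSO baseline.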

Read-out in assay [6]: Cytochrome P450 4A22 (Homo sapiens) (UniProt Q5TCH4)
Put plainly: LTEA_HepaRG_CYP4A22: Life Technologies and Expression Analysis (LTEA) Assay for Cytochrome P450 4A22 (CYP4A22) using HepaRG (AID 2283495). The essentials: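 Cryopreserved HepaRG cells, plated and cultured 48 h, then switched to serum-free induction medium and treated 48 h (duplicates, up to 100 uM, half-log steps, 0.5% DMSO). Expression change of CYP4A22 was fitted bidirectionally against vehicle.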

Read-out in assay [7]: Glutathione S-Transferase (GSTA2), GSTA2 (gene 2939)
Briefly: LTEA_HepaRG_GSTA2: Life Technologies and Expression Analysis (LTEA) Assay for Glutathione S-Transferase (GSTA2) using HepaRG (AID 2283497). The essentials: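 qRT-PCR readout of GSTA2 transcript, normalized to three housekeeping genes, fitted bidirectionally against 0.5% DMSO baseline. Differentiated HepaRG cells received compound for 48 h at 8 concentrations (top 100 uM, half-log steps).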

Read-out in assay [8]: Glutamate-cysteine ligase catalytic (GCLC), GCLC (gene 2729)
Briefly: LTEA_HepaRG_GCLC: Life Technologies and Expression Analysis (LTEA) Assay for Glutamate-cysteine ligase catalytic (GCLC) using HepaRG (AID 2283498). The essentials:
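HepaRG, 48 h exposure, 8-pt half-log series from 100 uM, 0.5% DMSO vehicle; TaqMan qRT-PCR for GCLC mRNA, housekeeping-normalized; bidirectional curve fit vs DMSO baseline.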

Read-out in assay [9]: Cytochrome P450 7A1 (Homo sapiens) (UniProt P22680)
Put plainly: LTEA_HepaRG_CYP7A1: Life Technologies and Expression Analysis (LTEA) Assay for Cytochrome P450 7A1 (CYP7A1) using HepaRG (AID 2283496). The essentials: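 Using 0.5% DMSO as vehicle and baseline, chemicals were tested in duplicate over an 8-point range from 100 uM on HepaRG cells for 48 h; qRT-PCR signals were normalised to ACTB, GAPDH and POLR2A.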

Sequence of Cytochrome P450 3A7 (Homo sapiens) (P24462 whole entry, looked up): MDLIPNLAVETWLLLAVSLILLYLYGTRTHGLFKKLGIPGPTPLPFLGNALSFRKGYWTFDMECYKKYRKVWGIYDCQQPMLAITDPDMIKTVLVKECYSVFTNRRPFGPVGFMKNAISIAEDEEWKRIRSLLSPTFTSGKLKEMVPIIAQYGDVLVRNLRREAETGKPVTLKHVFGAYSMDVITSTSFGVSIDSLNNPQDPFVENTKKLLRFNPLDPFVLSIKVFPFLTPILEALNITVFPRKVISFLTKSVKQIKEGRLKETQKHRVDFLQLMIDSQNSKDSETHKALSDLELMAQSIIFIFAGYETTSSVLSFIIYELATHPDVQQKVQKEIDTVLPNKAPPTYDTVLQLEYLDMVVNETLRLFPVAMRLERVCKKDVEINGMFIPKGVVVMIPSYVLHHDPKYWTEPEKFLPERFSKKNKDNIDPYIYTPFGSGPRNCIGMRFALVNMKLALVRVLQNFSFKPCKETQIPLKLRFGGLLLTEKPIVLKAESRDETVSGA

The AC50 is the concentration giving half of the maximal activity seen. For the molecule `c1ccc2c(c1)ccc1ccccc12`, the molecule was classed as inactive (in assay [1]; in assay [2]; in assay [3]; in the assay with CYP3A5 (gene 1577); in assay [5]; in assay [6]). Also, the molecule was called inactive in [7] and in assay [8]. In addition, the AC50 in assay [4] is 5.99 µM (active).
`C[C@@H]1C[C@H]2[C@@H]3CCC4=CC(=O)C=C[C@]4(C)[C@@]3(F)[C@@H](O)C[C@]2(C)[C@@]1(O)C(=O)COP(=O)(O)O`: the outcome (in assay [1]; in assay [2]; in assay [3]; in assay [4]; in the assay with CYP3A5 (gene 1577); in [5]) was inactive. Moreover, the result in [6], in [7] and in [8] was inactive.
Regarding `Nc1cccc2c(N)cccc12`, the molecule was called inactive (in assay [1]; in assay [2]; in assay [3]; in assay [4]; with CYP3A5 (gene 1577); in assay [6]). Also, the call in assay [8] was inactive. Further, the AC50 in assay [5] and in assay [7] was 50 µM (active) each time.
`ClC1=C(Cl)C(Cl)(Cl)C(Cl)=C1Cl`: the outcome (in assay [1]; in assay [2]; in assay [3]; in [4]; with CYP3A5 (gene 1577); in [5]) was inactive. Also, the molecule was called inactive in assay [6], in assay [7] and in assay [8].
For `CCC(=C(c1ccc(O)cc1)c1ccc(OCCN(C)C)cc1)c1ccccc1`, the molecule was classed as inactive in assay [1], in assay [3], in [5], in assay [6], in [7] and in assay [8]. Further, the AC50 in [2] is 76.5 µM (active); in assay [4], 3.5 µM (active); in the assay with CYP3A5 (gene 1577), 92.9 µM (active).
As for `c1ccc2cc3c(ccc4ccccc43)cc2c1`, the outcome in assay [1], in assay [3] and in assay [8] was inactive. In addition, the AC50 was 27.9 µM (active) in [2]; 15.7 µM (active) in [4]; 7.18 µM (active) in the assay with CYP3A5 (gene 1577); 21.7 µM (active) in [5]; 26 µM (active) in assay [6]; 8.52 µM (active) in assay [7].
For the molecule `C=C(C)C(=O)OCCC(F)(F)C(F)(F)C(F)(F)C(F)(F)C(F)(F)C(F)(F)F`, the result (in [1]; in assay [2]; in assay [3]; in assay [4]; in the assay with CYP3A5 (gene 1577); in assay [5]) was inactive. Further, the outcome in assay [6], in assay [7] and in assay [8] was inactive.
As for `O=C(O)c1ccccc1C(c1ccc(O)cc1)c1ccc(O)cc1`, the call (in assay [1]; in assay [2]; in assay [3]; in [4]; with CYP3A5 (gene 1577); in assay [5]) was inactive. Also, the call in [6], in assay [7] and in assay [8] was inactive.
Take `CCCCCCCCCCCCc1ccccc1S(=O)(=O)O`: the AC50 is 50 µM (active) in [1]; 88 µM (active) in [4]; 66.4 µM (active) in assay [5]; 79.6 µM (active) in assay [6]; 80.3 µM (active) in [7]. The outcome (in assay [2]; in assay [3]; with CYP3A5 (gene 1577); in assay [8]) was inactive.
For the molecule `CC(C)(C)c1cc(C(C)(C)C)c(O)c(C(C)(C)C)c1`, the outcome (in [1]; in assay [2]; in [3]; with CYP3A5 (gene 1577); in assay [6]; in assay [7]) was inactive. The result in [8] was inactive. The AC50 was 10.9 µM (active) in assay [4] and 14.1 µM (active) in [5].
Regarding `CC(C)(C)c1ccc(O)c(C(C)(C)C)c1`, the result (in [1]; in assay [2]; in assay [3]; in assay [4]; with CYP3A5 (gene 1577); in assay [5]) was inactive. Moreover, the molecule was called inactive in assay [6], in [7] and in [8].
For `CC#C[C@]1(O)CC[C@H]2[C@@H]3CCC4=CC(=O)CCC4=C3[C@@H](c3ccc(N(C)C)cc3)C[C@@]21C`, the AC50 is 4.48 µM (active) in assay [1]; 8.69 µM (active) in assay [2]; 50 µM (active) in [3]; 35.1 µM (active) in [5]; 24.2 µM (active) in assay [6]; 43.6 µM (active) in [9]. In addition, the AC50 in [7] is 71.5 µM (active); in assay [8], 28.4 µM (active). For the same molecule, the call in the assay with CYP3A5 (gene 1577) was inactive.
As to `COCC(C)OCC(C)O` (stereo not drawn), the molecule was called inactive (in assay [1]; in assay [2]; in [3]; in assay [4]; in the assay with CYP3A5 (gene 1577); in [5]). Also, the molecule was called inactive in assay [6], in [7] and in assay [8].
As for `CCN(CC)CCNc1ccc(CNC=O)c2sc3ccc(OC)cc3c(=O)c12`, the molecule was classed as inactive in assay [1]. In addition, the AC50 in [2] is 88.2 µM (active); in assay [3], 76.2 µM (active); in assay [4], 3.36 µM (active); with CYP3A5 (gene 1577), 50 µM (active); in [5], 21.5 µM (active); in assay [6], 25.7 µM (active). Besides, the AC50 in [7] was 81.8 µM (active); in assay [8], 50 µM (active).
In the case of `CCc1ccc(CCOc2ccc(CC3SC(=O)NC3=O)cc2)nc1` (stereo not drawn), the molecule was classed as inactive (in [1]; with CYP3A5 (gene 1577)). The half-maximal activity concentration (AC50) in assay [2] was 15.1 µM (active); in [3], 15.9 µM (active); in [5], 88.3 µM (active); in [6], 84 µM (active); in assay [9] it was 68.5 µM (active); in [7], 78.1 µM (active). In assay [8], the AC50 was 14.2 µM (active).
As for `CC(C)(C)c1cccc(C(C)(C)C)c1O`, the outcome (in [2]; in assay [3]; in assay [4]; with CYP3A5 (gene 1577); in assay [5]; in [6]) was inactive. Besides, the outcome in [7] and in [8] was inactive.

The record behind these values is PubChem BioAssay (EPA / NIEHS).
